Measurements as given in PubChem BioAssay (EPA / NIEHS).
Activity calls are given as the source filed them. Rule for the calls: active = hit-call score of the fitted dose curve at least 0.9, where 1 is the maximum; inactive = score below 0.9.

Columns and labels:
Conditions in all cases: mRNA level, 48 h; actives raise or lower the signal
[1] = read-out: ABC Transporter (ABCB11), ABCB11 (gene 8647); assay: LTEA_HepaRG_ABCB11: Life Technologies and Expression Analysis (LTEA) Assay for ABC Transporter (ABCB11) using HepaRG (AID 2283463)
Summary of the method: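 Differentiated human HepaRG cells were exposed for 48 h in serum-free induction medium to eight half-log concentrations up to 100 uM in 0.5% DMSO. ABCB11 mRNA was quantified by qRT-PCR, normalized to ACTB, GAPDH and POLR2A, and fitted bidirectionally versus DMSO.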

[2] = read-out: ABC Transporter (ABCC2), ABCC2 (gene 1244); assay: LTEA_HepaRG_ABCC2: Life Technologies and Expression Analysis (LTEA) Assay for ABC Transporter (ABCC2) using HepaRG (AID 2283464)
Summary of the method: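 HepaRG cells were plated 48 h, switched to serum-free induction medium, then exposed in duplicate for 48 h to 8 concentrations (top 100 uM, half-log steps, 0.5% DMSO). ABCC2 mRNA was measured by qRT-PCR normalized to ACTB/GAPDH/POLR2A; bidirectional fitting versus DMSO.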

[3] = read-out: Broad substrate specificity ATP-binding cassette transporter ABCG2 (Homo sapiens) (UniProt Q9UNQ0); assay: LTEA_HepaRG_ABCG2: Life Technologies and Expression Analysis (LTEA) Assay for ABC Transporter (ABCG2) using HepaRG (AID 2283465)
Summary of the method: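 Differentiated HepaRG cells in serum-free induction medium were exposed for 48 h, in duplicate, to eight half-log concentrations up to 100 uM in 0.5% DMSO. ABCG2 mRNA was measured by TaqMan qRT-PCR, normalized to ACTB, GAPDH and POLR2A, and fitted bidirectionally versus DMSO.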

[4] = read-out: ATP-citrate lyase (ACLY), ACLY (gene 47); assay: LTEA_HepaRG_ACLY: Life Technologies and Expression Analysis (LTEA) Assay for ATP-citrate lyase (ACLY) using HepaRG (AID 2283466)
Summary of the method: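 Differentiated human HepaRG cells in serum-free induction medium exposed 48 h, in duplicate, to eight half-log concentrations from 100 uM top in 0.5% DMSO; ACLY mRNA measured by qRT-PCR, normalized to ACTB, GAPDH, POLR2A, fitted bidirectionally versus DMSO.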

[5] = read-out: Peroxisomal acyl-coenzyme A oxidase 1 (ACOX1) gene, ACOX1 (gene 51); assay: LTEA_HepaRG_ACOX1: Life Technologies and Expression Analysis (LTEA) Assay for Peroxisomal acyl-coenzyme A oxidase 1 (ACOX1) gene using HepaRG (AID 2283467)
Summary of the method: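 Differentiated human HepaRG cells were exposed in duplicate for 48 h in serum-free induction medium to eight half-log concentrations up to 100 uM in 0.5% DMSO. ACOX1 mRNA was then quantified by TaqMan qRT-PCR, normalized to ACTB, GAPDH and POLR2A.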

[6] = read-out: Alkaline Phosphatase, Placental (ALPP) gene, ALPP (gene 250); assay: LTEA_HepaRG_ALPP: Life Technologies and Expression Analysis (LTEA) Assay for Alkaline Phosphatase, Placental (ALPP) gene using HepaRG (AID 2283468)
Summary of the method: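 Differentiated human HepaRG cells were plated and cultured 48 h, then exposed in duplicate for 48 h in serum-free induction medium to eight half-log concentrations from 100 uM in 0.5% DMSO. ALPP mRNA was measured by TaqMan qRT-PCR, normalized to ACTB, GAPDH, POLR2A.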

[7] = read-out: Bcl-2 (BAD) gene, BAD (gene 572); assay: LTEA_HepaRG_BAD: Life Technologies and Expression Analysis (LTEA) Assay for Bcl-2 (BAD) gene using HepaRG (AID 2283469)
Summary of the method: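 Differentiated human HepaRG cells in serum-free induction medium were exposed in duplicate for 48 h to eight concentrations (top 100 uM, half-log steps, 0.5% DMSO). BAD mRNA was quantified by qRT-PCR normalised to ACTB, GAPDH and POLR2A, with bidirectional fitting versus DMSO.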

[8] = read-out: Bcl-2 (BAX) gene, BAX (gene 581); assay: LTEA_HepaRG_BAX: Life Technologies and Expression Analysis (LTEA) Assay for Bcl-2 (BAX) gene using HepaRG (AID 2283470)
Summary of the method: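 Concentration-response endpoint fitted in both directions relative to 0.5% DMSO vehicle. Human HepaRG cultures receive test chemicals for 48 h at up to 100 uM; BAX mRNA is quantified by qRT-PCR against housekeeping genes.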

[9] = read-out: adenosine kinase (ADK) gene, ADK (gene 132); assay: LTEA_HepaRG_ADK: Life Technologies and Expression Analysis (LTEA) Assay for adenosine kinase (ADK) gene using HepaRG (AID 2283471)
Summary of the method: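 ADK expression quantified by qRT-PCR, normalised to three housekeeping genes, after 48 h exposure of HepaRG cells to eight concentrations (top 100 uM, half-log steps, duplicate, 0.5% DMSO). Up- or down-regulation fitted relative to vehicle.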

[10] = read-out: Alpha-fetoprotein (AFP) gene, AFP (gene 174); assay: LTEA_HepaRG_AFP: Life Technologies and Expression Analysis (LTEA) Assay for Alpha-fetoprotein (AFP) gene using HepaRG (AID 2283472)
Summary of the method: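 After a 48 h plating period, cells are moved to serum-free induction medium and dosed in duplicate (100 uM maximum, half-log dilutions, 0.5% DMSO) for another 48 h. Total RNA goes to TaqMan qRT-PCR; AFP signal is housekeeping-normalized.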

Measured: AC50

Sequence of Broad substrate specificity ATP-binding cassette transporter ABCG2 (Homo sapiens) (Q9UNQ0 whole entry, looked up): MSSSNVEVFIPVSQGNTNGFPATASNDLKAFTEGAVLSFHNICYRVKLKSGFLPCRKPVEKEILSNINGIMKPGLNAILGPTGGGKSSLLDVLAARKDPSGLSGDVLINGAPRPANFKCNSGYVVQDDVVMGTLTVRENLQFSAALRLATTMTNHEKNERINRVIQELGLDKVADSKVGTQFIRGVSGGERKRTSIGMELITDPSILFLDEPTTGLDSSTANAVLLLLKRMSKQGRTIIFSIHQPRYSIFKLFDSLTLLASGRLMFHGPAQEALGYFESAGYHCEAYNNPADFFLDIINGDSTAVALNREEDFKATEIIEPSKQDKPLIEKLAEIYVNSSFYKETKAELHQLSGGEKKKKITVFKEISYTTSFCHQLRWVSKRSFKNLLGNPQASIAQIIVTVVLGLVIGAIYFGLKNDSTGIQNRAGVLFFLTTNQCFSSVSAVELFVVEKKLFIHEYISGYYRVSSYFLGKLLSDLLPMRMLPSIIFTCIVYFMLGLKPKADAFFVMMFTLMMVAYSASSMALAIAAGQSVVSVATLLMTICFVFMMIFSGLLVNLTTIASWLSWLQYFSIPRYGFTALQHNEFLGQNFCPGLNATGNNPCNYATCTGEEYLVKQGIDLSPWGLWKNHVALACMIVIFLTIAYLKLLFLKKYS

COc1cc(C(C)C)c2c(c1)S(=O)(=O)N(COc1cc(=O)n3cccc(OCCN4CCCCC4)c3n1)C2=O
inactive: [4] | [7] | [8]
active: [1] 17.5 µM | [2] 22.3 µM | [3] 20.9 µM | [5] 19.8 µM | [6] 6.3 µM | [9] 22 µM

Cc1ccc(S(=O)(=O)NC(=O)NN2CCCCCC2)cc1
active: [6] 0.161 µM
not listed: [5] | [10]
inactive: all other assays above

CCCCCCCC1CCC(=O)O1 (stereo unspecified)
not listed: [1] | [5]
inactive: all other assays above

OC(Cn1cncn1)(Cn1cncn1)c1ccc(F)cc1F
not listed: [5] | [10]
inactive: all other assays above

NC(=O)N(O)[C@@H]1COc2cc(OCc3ccccc3)ccc21
not listed: [5] | [10]
inactive: all other assays above

CCOc1ccc2[nH]cc(C(=O)NCc3ccccc3)c(=O)c2n1
not listed: [5] | [10]
inactive: all other assays above

O=C1CN(N=Cc2ccc([N+](=O)[O-])o2)C(=O)N1
active: [1] 27.7 µM | [3] 50 µM | [6] 75 µM
not listed: [5]
inactive: all other assays above

C[C@]12C=CC(=O)C=C1CC[C@H]1[C@@H]3C[C@@H](O)[C@](O)(C(=O)CO)[C@@]3(C)C[C@H](O)[C@@]12F
not listed: [5] | [9]
inactive: all other assays above

CCn1nc(C)c2c1C(=O)NCC(c1ccc(O)cc1)=N2
not listed: [5] | [10]
inactive: all other assays above

CC[C@H](C)C(=O)O[C@H]1C[C@H](O)C=C2C=C[C@H](C)[C@H](CC[C@@H](O)C[C@@H](O)CC(=O)O)[C@H]21
active: [4] 9.05 µM
not listed: [5]
inactive: all other assays above

c1ccc(C(O[C@@H]2CCCN(CCc3ccc4c(c3)OCO4)C2)c2ccccc2)cc1
inactive: [3] | [4] | [7] | [10]
active: [1] 76.8 µM | [2] 79.7 µM | [6] 68.5 µM | [8] 80.1 µM | [9] 90.7 µM

NC(N)=O
not listed: [5] | [10]
inactive: all other assays above

CCCCCCCCCC
not listed: [5] | [10]
inactive: all other assays above

Nc1ccn([C@@H]2O[C@H](CO)[C@@H](O)[C@@H]2O)c(=O)n1
not listed: [5]
inactive: all other assays above

COCc1nnc(-c2ccc[n+]([O-])c2)n1-c1c(Cl)c(Cl)cc2[nH]c(=O)c(=O)[nH]c12
not listed: [5] | [10]
inactive: all other assays above

CCCCCOC(C)=O
not listed: [5]
inactive: all other assays above

OC[C@H]1O[C@@](CO)(O[C@H]2O[C@H](CO)[C@@H](O)[C@H](O)[C@H]2O)[C@@H](O)[C@@H]1O
not listed: [5] | [10]
inactive: all other assays above

Cc1ncc([C@@H](CCCCCCc2ccc3c(n2)NCCC3)CC(=O)O)cn1
not listed: [5]
inactive: all other assays above

CCCc1ccccc1
not listed: [5] | [10]
inactive: all other assays above

O=C(NO)C1(NS(=O)(=O)c2ccc(Oc3ccc(F)cc3)cc2)CCOCC1
active: [1] 82.8 µM | [6] 60.9 µM | [10] 70.2 µM
not listed: [4] | [5]
inactive: all other assays above

Cn1cc[nH]c1=S
not listed: [5] | [10]
inactive: all other assays above

C=CCc1cc(S(=O)(=O)c2ccc(O)c(CC=C)c2)ccc1O
active: [1] 81.6 µM | [2] 50 µM | [6] 50 µM | [10] 79.1 µM
not listed: [5]
inactive: all other assays above

Cc1nc(-c2ccccn2)ncc1C(=O)Nn1cc(C)c2cc(F)ccc21
active: [1] 50 µM | [2] 12.2 µM | [6] 82.3 µM | [10] 50 µM
not listed: [5]
inactive: all other assays above

c1ccc2cc3ccccc3cc2c1
active: [1] 71.7 µM
not listed: [5] | [10]
inactive: all other assays above

CCCCCCCCCCCCCCO
not listed: [5]
inactive: all other assays above

O=C(O)c1cccc(C(=O)O)c1
not listed: [5]
inactive: all other assays above

NNC(=O)c1ccncc1
not listed: [5]
inactive: all other assays above

CCCCCCCC/C=C\CCCCCCCC(=O)OC[C@@H](O)[C@H]1OC[C@H](O)[C@H]1O
not listed: [5]
inactive: all other assays above

CCOC(N)=O
not listed: [5] | [10]
inactive: all other assays above

O=c1[nH]cnc2c1ncn2[C@H]1CC[C@@H](CO)O1
not listed: [5]
inactive: all other assays above

c1ccc2ncccc2c1
not listed: [5]
inactive: all other assays above

CC(C)C(=O)Nc1ccc([N+](=O)[O-])c(C(F)(F)F)c1
inactive: [3] | [7] | [9]
active: [1] 25.3 µM | [2] 34.3 µM | [4] 17.6 µM | [6] 50 µM | [8] 50 µM

C[C@@H](Oc1ccc(CNC(=O)c2cccnc2Oc2ccc3c(c2)OCO3)c(F)c1)C(=O)O
not listed: [5] | [10]
inactive: all other assays above

CCc1ccc(O)c(C(C)(C)C)c1
not listed: [5]
inactive: all other assays above

CCCCCCOC(=O)CC(CC(=O)OCCCCCC)(OC(=O)CCC)C(=O)OCCCCCC
not listed: [5]
inactive: all other assays above

CCN(CC)C(=S)SSC(=S)N(CC)CC
not listed: [5]
inactive: all other assays above
